In PubChem BioAssay (NCI):
This is part of a sample that, as a whole, favours compounds with a hit. Of some 83,000 tested, about 20% had one in any assay.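 How to read the values: 0–100, growth inhibition (40 = 60% inhibited); 0, no net growth; -100 to 0, cell death (-40 = 40% of starting cells died; -100 = all dead).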 A number with no mark means an inactive call. Calls of active or inactive are those of the source. How the source made its calls: active means growth percent below 10; inactive means the rest.

Columns and labels:
Experiment in all cases: NCI-60 one-dose screen, 48 h (100 = growth as untreated, 0 = no growth, -100 = all killed)
Conditions in all cases: 10 µM unless noted
SR leukemia = system: SR leukemia
RPMI-8226 leukemia = system: RPMI-8226 leukemia
OVCAR-5 ovarian = system: OVCAR-5 ovarian
OVCAR-4 ovarian = system: OVCAR-4 ovarian
SK-OV-3 ovarian = system: SK-OV-3 ovarian
IGROV1 ovarian = system: IGROV1 ovarian
OVCAR-3 ovarian = system: OVCAR-3 ovarian
HS 578T breast = system: HS 578T breast
NCI/ADR-RES ovarian = system: NCI/ADR-RES ovarian
T-47D breast = system: T-47D breast
BT-549 breast = system: BT-549 breast
MDA-MB-435 melanoma = system: MDA-MB-435 melanoma
SW-620 colon = system: SW-620 colon
MCF7 breast = system: MCF7 breast
HCT-116 colon = system: HCT-116 colon
HCC-2998 colon = system: HCC-2998 colon
KM12 colon = system: KM12 colon
OVCAR-8 ovarian = system: OVCAR-8 ovarian

Row | SMILES | growth (SR leukemia) | growth (RPMI-8226 leukemia) | growth (OVCAR-5 ovarian) | growth (OVCAR-4 ovarian) | growth (SK-OV-3 ovarian) | growth (IGROV1 ovarian) | growth (OVCAR-3 ovarian) | growth (HS 578T breast) | growth (NCI/ADR-RES ovarian) | growth (T-47D breast) | growth (BT-549 breast) | growth (MDA-MB-435 melanoma) | growth (SW-620 colon) | growth (MCF7 breast) | growth (HCT-116 colon) | growth (HCC-2998 colon) | growth (KM12 colon) | growth (OVCAR-8 ovarian)
1 | CC[C@]1(O)C[C@H]2CN(CCc3c([nH]c4ccccc34)C(C(=O)OC)(c3cc4c(cc3OC)N(C)[C@H]3[C@@](O)(C(=O)OC)[C@H](OC(C)=O)[C@]5(CC)[C@@H]6C[C@@H]6CN6CC[C@]43[C@@H]65)C2)C1 (stereo partly specified) | -20.5% (active) | 42.1% | 6.6% (active) | 29.1% | -11.9% (active) | 9.14% (active) | 5.03% (active) | 43.9% | -3.99% (active) | 65.6% | -47.2% (active) | -12.8% (active) | 31.6% | 4.81% (active) | -22.4% (active) | 2.47% (active) | 12% | 
2 | CC[C@H](C)[C@H](N)C(=O)O | 90.7% | 104% | 97.7% | 109% | 107% | 106% | 111% | 91.7% | 104% | 104% | 108% | 98.8% | 103% | 103% | 115% | 106% | 99.5% | 
3 | CCOC(=O)C(Cc1ccccc1)n1c(O)c(/C=N/c2ncc(Cc3ccc(Cl)cc3Cl)s2)sc1=S (stereo unspecified) | 27.8% | -7.55% (active) |  | 25.6% |  | 37.6% | 17.9% | -3.53% (active) | 5.71% (active) | -3.64% (active) | -1.04% (active) | 17.2% | 12% | 3.1% (active) | 1.61% (active) | 16.5% | 10.8% | 2.66% (active)
4 | O=C(Nc1cccc(Cl)c1)Nc1ccccc1Cl | 82.1% | 55.9% |  |  | 101% | 85.9% | 78.4% | 90.7% | 80.6% |  | 99.2% | 92.2% | 89.5% | 77.8% | 90% | 99.8% | 89.9% | 87.3%
5 | COc1cc2c(cc1OC)-c1cc(OC)c(OC)cc1C(CN(C)C)C2 (stereo unspecified) | 53.9% [100 µM] | 67.7% [100 µM] | 86% [100 µM] | -20.7% [100 µM] (active) | 6.96% [100 µM] (active) | 60.7% [100 µM] | 59.9% [100 µM] | 10.3% [100 µM] | 26.9% [100 µM] | 69.3% [100 µM] | 45.8% [100 µM] | 63.8% [100 µM] | 82.4% [100 µM] | 62% [100 µM] | 70.7% [100 µM] |  | 82.1% [100 µM] | 
6 | COc1ccc(-c2cc(-c3cn(-c4cccc(Cl)c4)nc3-c3ccc(OC)cc3)[nH]c(=S)n2)cc1 | 75.3% | 50.1% | 97% | 75.8% | 90.1% | 59.4% | 108% | 88.7% | 99.6% | 72.1% | 103% | 63.5% | 66.6% | 86.1% | 69.7% | 55.2% | 86.7% | 
7 | S=C(Cc1ccccc1)N1CCN(c2ccccc2Cl)CC1 | 70.3% | 95.1% | 97.6% | 105% | 101% | 110% | 106% | 97.3% | 96.7% | 94.4% | 96.6% | 104% | 103% | 110% | 88.2% | 101% | 94.5% | 
8 | CCOC(=O)C1OC2(CCCC2)OC1C(=O)OCC (stereo unspecified) | 104% | 84.8% | 110% | 118% | 105% | 96.6% | 122% | 105% | 117% | 98.4% | 98.9% | 112% | 113% | 98.2% | 98% | 104% | 104% | 
9 | COc1cc(/C=C2\CN(C(=O)OC(C)(C)C)C/C(=C\c3ccc(O)c(OC)c3)C2=O)ccc1O | 79.9% | 71.8% | 107% | 97.6% | 105% | 110% | 98.6% | 91.3% | 102% | 92.1% | 85.4% | 99.4% | 99.9% | 85.9% | 68.6% |  | 99.1% | 
10 | CC(C)(C)c1cc(C[P+](c2ccccc2)(c2ccccc2)c2ccccc2)cc(C(C)(C)C)c1O | -22.3% (active) | -35% (active) | 20.8% | 16.2% | -0.717% (active) | 12.1% | 13.8% | 16.2% | 73.2% | -4.23% (active) | -0.875% (active) | -38% (active) | 10.6% | 3.43% (active) | 5.83% (active) | 14.6% | -38.6% (active) | 
11 | CCOC(=O)c1cc(N)nc2ccccc12 | 102% | 106% | 109% | 109% | 101% | 120% | 109% | 82.7% | 104% | 93.7% | 105% | 108% | 91.8% | 107% | 102% | 111% | 98.4% | 
12 | O=[N+]([O-])c1ccc(Sc2nc(Cl)nc(NC3CCCC3)n2)cc1 | -28.3% [100 µM] (active) | -7.18% [100 µM] (active) | -90.5% [100 µM] (active) | -100% [100 µM] (active) | -100% [100 µM] (active) | -67.8% [100 µM] (active) | -100% [100 µM] (active) | 11.7% [100 µM] | -49.1% [100 µM] (active) | -35.4% [100 µM] (active) | -97.1% [100 µM] (active) | -95.9% [100 µM] (active) | -63.1% [100 µM] (active) | -84.9% [100 µM] (active) | -94.3% [100 µM] (active) | -86.5% [100 µM] (active) | -96.9% [100 µM] (active) | 
13 | Oc1c(C(Nc2ccccc2Br)c2ccccc2)ccc2cccnc12 (stereo unspecified) | 1.95% (active) | 45.8% | 44.5% |  | 35.2% | 20.1% | 32.8% | 59.2% | 2.07% (active) | 29.9% | 28.3% | 35.7% | 33.7% | 21% | 20% | 30.1% | 32.3% | 
14 | CC(C)N(C(=S)SSC(=S)N(C(C)C)C(C)C)C(C)C | 105% | 87.2% | 107% | 78.7% | 112% | 92.2% | 108% | 106% | 104% |  | 107% | 99.6% | 105% | 90.3% | 96.7% | 113% | 108% | 
15 | CCCCCc1c(C)[nH]c(/C=C2\N=C(c3ccc[nH]3)C=C2Oc2ccc(OC)cc2)c1C | -9.14% [100 µM] (active) | -37.7% [100 µM] (active) | -65.3% [100 µM] (active) | -99.7% [100 µM] (active) | -63.2% [100 µM] (active) | -70.6% [100 µM] (active) | -95% [100 µM] (active) | 0.631% [100 µM] (active) | -78% [100 µM] (active) | -48.5% [100 µM] (active) | -91.5% [100 µM] (active) | -82.2% [100 µM] (active) | -56.5% [100 µM] (active) | -100% [100 µM] (active) | -99.4% [100 µM] (active) | -58.2% [100 µM] (active) | -90.9% [100 µM] (active) | 
16 | CC(=O)Cc1ccccn1 | 108% | 103% | 110% | 106% | 119% | 107% | 105% | 107% | 108% | 108% | 97.8% | 102% | 108% | 97.8% | 107% | 111% | 105% | 
17 | C#CCO[C@H]1CC[C@H](OCC#C)[C@@H]2[C@H]1[C@H]1C[C@@H]3[C@@]4(C)CCC[C@@](C)(C(=O)OC)[C@@H]4CC[C@@]23C=C1C(C)C | 20.5% | 11.7% |  | 99.3% | 88.6% | 0.137% (active) | 75.4% | 114% | 71.4% | 94.6% | 106% | 106% | 103% | 90.5% | 70.4% | 94.6% | 78% | 
